Unmarked numbers belong to inactive results.

One assay concerns Pectobacterium parmentieri SCC3193. Description: DuctApe activity index (growth/respiration on compound as sole nutrient source, blank-subtracted) (activity index (0-3)); higher = stronger utilization of the compound, active = 3 or more. The settings on record: nutrient role (plate category): carbon. As for the experimental part: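 Biolog Phenotype Microarray plates PM1, PM2A (carbon), PM3 (nitrogen) and PM4 (phosphorus/sulfur) inoculated with P. parmentieri SCC3193 in M9-C minimal salts medium with Biolog dye A, and read in the OmniLog for 46 h. Each well was tested in triplicate and the experiment was run twice. DuctApe computed a blank-subtracted activity index (AV, 0-3) from the mean curves; growth is positive at AV >= 3 and negative at AV <= 2.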
`O=C(O)CCCCCCCCC(=O)O` [Sebacic acid]: the DuctApe activity index was 0.
In the case of `OCC(O)C(O)C(O)CO` (configuration not stated) [Adonitol], the DuctApe activity index was 1.
Regarding `O=C(O)Cc1ccc(O)cc1` [p-Hydroxyphenyl Acetic acid], the DuctApe activity index is 0.
The same measure, in the same setting: the same measure for `OC[C@@H](O)[C@H](O)[C@@H](O)CO` [Xylitol]: 0; for `OC[C@@H](O)[C@H](O)[C@H](O)[C@@H](O)CO` [Dulcitol]: 0.
On the same count and under the same terms, under `CCC(C)N` (configuration not stated) [sec-Butylamine] stands 0; under `O=C(O)c1ccc(O)cc1` [4-Hydroxybenzoic acid], 0.
Still for that read-out and setting: the same measure for `C[N+](C)(C)CC(O)CC(=O)[O-]` (racemic) [D,L-Carnitine]: 0; for `OC[C@@H]1OC(O)[C@@H](O)[C@H](O)[C@H]1O` (stereo partly drawn) [L-Glucose]: 0; for `CCCCCCCC/C=C\CCCCCCCC(=O)OCCOCC(OCCO)C1OCC(OCCO)C1OCCO` (configuration not stated) [Tween 80]: 0.
In the case of `CO[C@@H]1OC[C@@H](O)[C@H](O)[C@H]1O` [b-Methyl-D-Xyloside], the DuctApe activity index was 0.
On the same count and under the same terms, under `OC[C@H]1O[C@@H]2O[C@H]3[C@H](O)[C@@H](O)[C@@H](O[C@H]4[C@H](O)[C@@H](O)[C@@H](O[C@H]5[C@H](O)[C@@H](O)[C@@H](O[C@H]6[C@H](O)[C@@H](O)[C@@H](O[C@H]7[C@H](O)[C@@H](O)[C@@H](O[C@H]8[C@H](O)[C@@H](O)[C@@H](O[C@H]9[C@H](O)[C@@H](O)[C@@H](O[C@H]1[C@H](O)[C@H]2O)O[C@@H]9CO)O[C@@H]8CO)O[C@@H]7CO)O[C@@H]6CO)O[C@@H]5CO)O[C@@H]4CO)O[C@@H]3CO` [g-Cyclodextrin] stands 0; under `OCC1(O)OC[C@@H](O)[C@@H](O)[C@H]1O` (stereo partly drawn) [D-Psicose], 3 (active).
On the same count and under the same terms, under `N[C@@H](C(=O)O)[C@@H](O)[C@H](O)[C@H](O)CO` [D-Glucosaminic acid] stands 0.
Still for that read-out and setting: under `O=C(O)Cc1cccc(O)c1` [m-Hydroxyphenyl Acetic acid] stands 0.
Consider `O=C(O)/C=C/C(=O)O` [Fumaric acid], for which the DuctApe activity index is 3 (active).

The same assay, now with this note: nutrient role (plate category): nitrogen.
Turning to `NCCN` [Ethylenediamine], the DuctApe activity index is 0.
The same measure, in the same setting: under `NCCCCN=C(N)N` [Agmatine] stands 0.
For the molecule `NCCc1c[nH]cn1` [Histamine], the DuctApe activity index was 0.
The same measure, in the same setting: the same measure for `N[C@H]1C(O)O[C@H](CO)[C@H](O)[C@@H]1O` (stereo partly drawn) [D-Galactosamine]: 0; for `N` [Ammonia]: 0.
Still for that read-out and setting: under `O=c1[nH]c(=O)c2nc[nH]c2[nH]1` [Xanthine] stands 3 (active); under `Nc1ccn([C@@H]2O[C@H](CO)[C@@H](O)[C@H]2O)c(=O)n1` [Cytidine], 3 (active); under `NC(=O)C[C@@H](N)C(=O)O` [D-Asparagine], 1.
On the same count and under the same terms, under `NCC(=O)N[C@@H](CCC(N)=O)C(=O)O` stands 1; under `NC(=O)NC1NC(=O)NC1=O` (configuration not stated) [Allantoin], 0; under `CCC(N)C(=O)O` (racemic) [DL-a-Amino-N-Butyric acid], 1.

The same assay, now with this note: nutrient role (plate category): phosphate & sulphur.
Turning to `O=P(O)(O)OC(CO)CO` [b-Glycerol Phosphate], the DuctApe activity index is 2.
Take `O=c1ccn(C2OC(COP(=O)(O)O)C(O)C2O)c(=O)[nH]1` (configuration not stated) [Uridine 5`-Monophosphate]: the DuctApe activity index is 2.
Same read-out and setting: under `CS(=O)(=O)CC[C@H](N)C(=O)O` [L-Methionine Sulfone] stands 0; under `Nc1ncnc2c1ncn2[C@@H]1O[C@H](CO)[C@@H](OP(=O)(O)O)[C@H]1O` [Adenosine 3`-Monophosphate], 2; under `Nc1ccn([C@@H]2O[C@H](CO)[C@@H](O)[C@H]2OP(=O)(O)O)c(=O)n1` [Cytidine 2`-Monophosphate], 3 (active).
Same read-out and setting: the same measure for `NC(=O)CCCCC1CCSS1` (racemic) [DL-Lipoamide]: 1; for `O=C(O)C(CO)OP(=O)(O)O` [D-2-Phospho-Glyceric acid]: 2; for `Nc1nc2c(ncn2[C@@H]2O[C@H](COP(=O)(O)O)[C@@H](O)[C@H]2O)c(=O)[nH]1` [Guanosine 5`-Monophosphate]: 1.
Still for that read-out and setting: the same measure for `C[C@H](CCC(=O)NCCS(=O)(=O)O)[C@H]1CC[C@H]2[C@@H]3[C@H](O)C[C@@H]4C[C@H](O)CC[C@]4(C)[C@H]3C[C@H](O)[C@]12C` [Taurocholic acid]: 2; for `Nc1ccn([C@@H]2O[C@H](COP(=O)(O)O)[C@@H](O)[C@H]2O)c(=O)n1` [Cytidine 5`-Monophosphate]: 1.
